We go through 6 molecules from PubChem BioAssay (EPA / NIEHS).

In general, AC50 refers to the midpoint of the concentration-response curve, whichever way the signal moves.

Read-out in assay [1]: Monocyte Chemoattractant Protein-1 (MCP1), CCL2 (gene 6347)
The assay is described as follows: BSK_LPS_MCP1: BioMAP Diversity Plus: LPS Assay for Monocyte Chemoattractant Protein-1 (MCP1) Biomarker Activity (AID 2283081).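 For AC50: secreted MCP-1 protein quantified by ELISA in culture supernatant.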 Particulars: primary human HUVEC with PBMC; actives raise or lower the signal. Put shortly:
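HUVEC plus PBMC co-culture (human primary cells, LPS system) exposed to test chemical for 24 h; MCP-1 measured by ELISA. Bidirectional curve fitting against DMSO baseline; parallel SRB total-protein staining flags overt cytotoxicity.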

The nature of assay [2]: BSK_LPS_PGE2: BioMAP Diversity Plus: LPS Assay for Prostaglandin E2 (PGE2) Biomarker Activity (AID 2283082). The note with it: primary human HUVEC with PBMC; actives raise or lower the signal. Put shortly: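 Endpoint derived from bidirectional curve fitting versus DMSO of ELISA-measured PGE2 in LPS-stimulated human primary vascular co-culture (HUVEC with PBMC) harvested at 24 h.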

Read-out in assay [3]: Macrophage colony-stimulating factor (MCSF), CSF1 (gene 1435)
In words: BSK_LPS_MCSF: BioMAP Diversity Plus: LPS Assay for Macrophage colony-stimulating factor (MCSF) Biomarker Activity (AID 2283083). Particulars: primary human HUVEC with PBMC; actives raise or lower the signal. Put shortly: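 Human umbilical vein endothelial cells co-cultured with peripheral blood mononuclear cells were exposed to compound for 24 h. M-CSF levels were measured by ELISA, and bidirectional curve fitting used DMSO as the negative control and baseline.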

Read-out in assay [4]: Tissue Factor, F3 (gene 2152)
In words: BSK_LPS_TissueFactor: BioMAP Diversity Plus: LPS Assay for Tissue Factor Biomarker Activity (AID 2283084). The note with it: primary human HUVEC with PBMC; actives raise or lower the signal. Put shortly:
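Human umbilical vein endothelial cells co-cultured with peripheral blood mononuclear cells were dosed and stimulated with LPS. Cell-surface CD142 was quantified by ELISA at 24 h. Activity was fitted bidirectionally against DMSO baseline.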

Read-out in assay [5]: Tumor necrosis factor (Homo sapiens) (UniProt P01375)
In words: BSK_LPS_TNFa: BioMAP Diversity Plus: LPS Assay for Tumour Necrosis Factor alpha (TNFa) Biomarker Activity (AID 2283085). Particulars: primary human HUVEC with PBMC; actives raise or lower the signal. In a few lines: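 Primary human vascular co-culture of HUVEC and PBMC; TNFa ELISA 24 h after treatment, analysed as increase or decrease relative to DMSO control.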

Read-out in assay [6]: Vascular cell adhesion molecule 1 (VCAM1), VCAM1 (gene 7412)
The assay is described as follows: BSK_LPS_VCAM1: BioMAP Diversity Plus: LPS Assay for Vascular cell adhesion molecule 1 (VCAM1) Biomarker Activity (AID 2283086). Particulars: primary human HUVEC with PBMC; actives raise or lower the signal. In a few lines: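 Primary human vascular co-culture (umbilical vein endothelium plus PBMC) stimulated with LPS received chemical; 24 h later VCAM-1 was read by ELISA. Overt cytotoxicity was assessed by sulforhodamine B staining of parallel cultures at the same time point.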

Read-out in the next assay: CD38, CD38 (gene 952)
In words: BSK_SAg_CD38: BioMAP Diversity Plus: SAg Assay for CD38 Biomarker Activity (AID 2283087). The note with it: primary human HUVEC with PBMC; actives raise or lower the signal. In a few lines: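 Fluorescence ELISA of cell-surface CD38 served as the read-out, with either increase or decrease fitted against DMSO controls. Cells were a human umbilical vein endothelium plus PBMC co-culture under SEB/TSST-1 stimulation, measured 24 h after dosing.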

Read-out in another assay: CD40, CD40 (gene 958)
In words: BSK_SAg_CD40: BioMAP Diversity Plus: SAg Assay for CD40 Biomarker Activity (AID 2283088). Particulars: primary human HUVEC with PBMC; actives raise or lower the signal. In a few lines:
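Human umbilical vein endothelial cells co-cultured with PBMC; CD40 levels measured by ELISA with fluorescence read-out 24 h after chemical dosing. Gain or loss of signal fitted bidirectionally against DMSO baseline.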

Read-out in a further assay: CD69, CD69 (gene 969)
The assay is described as follows: BSK_SAg_CD69: BioMAP Diversity Plus: SAg Assay for CD69 Biomarker Activity (AID 2283089).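 For AC50: cell surface CD69 protein quantified by ELISA with fluorescence detection.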 The note with it: primary human HUVEC with PBMC; actives raise or lower the signal. In a few lines: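 Values derive from bidirectional fitting relative to DMSO vehicle. Cells: umbilical vein endothelium plus peripheral blood mononuclear cells, treated 24 h before fluorescent ELISA for CD69.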

Read-out in assay [7]: Monocyte Chemoattractant Protein-1 (MCP1), CCL2 (gene 6347)
In words: BSK_SAg_MCP1: BioMAP Diversity Plus: SAg Assay for Monocyte Chemoattractant Protein-1 (MCP1) Biomarker Activity (AID 2283090). The note with it: primary human HUVEC with PBMC; actives raise or lower the signal. Put shortly: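 MCP-1 levels in the endothelial–PBMC SAg co-culture were quantified by ELISA at 24 h post-dosing; both increases and decreases versus DMSO scored. Cytotoxicity monitored by SRB total protein in parallel cultures.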

Read-out in assay [8]: E-selectin (Homo sapiens) (UniProt P16581)
In words: BSK_SAg_Eselectin: BioMAP Diversity Plus: SAg Assay for Eselectin Biomarker Activity (AID 2283091). The note with it: primary human HUVEC with PBMC; actives raise or lower the signal. Put shortly: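 HUVEC co-cultured with PBMC, compound dosed then read at 24 h; E-selectin measured by ELISA. Activity fitted bidirectionally against DMSO as negative control and baseline.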

Read-out in assay [9]: Monokine induced gamma interferon (MIG), CXCL9 (gene 4283)
The assay is described as follows: BSK_SAg_MIG: BioMAP Diversity Plus: SAg Assay for Monokine induced gamma interferon (MIG) Biomarker Activity (AID 2283092). The note with it: primary human HUVEC with PBMC; actives raise or lower the signal. Put shortly: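 Values reflect bidirectional fitting of ELISA-measured MIG against DMSO vehicle, taken 24 h after dosing of a co-culture of human umbilical vein endothelial cells and peripheral blood mononuclear cells.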

Assay [10] is described as follows: BSK_SAg_PBMCCytotoxicity: PBMC Cytotoxicity Assessment in the BioMAP Diversity Plus: SAg Assay (AID 2283093).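 For AC50: PBMC superantigen activated with SEB plus TSST-1 one hour after compound addition.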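 Note: PBMC viability measured as Alamar Blue reduction fluorescence at 546/580 nm; fitted both ways against DMSO so a hit may be loss or gain of signal.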 The note with it: primary human HUVEC with PBMC. Put shortly:
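Human umbilical vein endothelial cells co-cultured with PBMC; PBMC (75,000/well) pre-treated with compound 1 h, then activated with SEB and TSST-1 (20 ng/mL final each) for 90 h. Alamar Blue added 6 h, fluorescence 546/580 nm; bidirectional fit versus DMSO.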

Read-out in assay [11]: Interleukin-8 (IL8), CXCL8 (gene 3576)
The assay is described as follows: BSK_SAg_IL8: BioMAP Diversity Plus: SAg Assay for Interleukin-8 (IL8) Biomarker Activity (AID 2283094). The note with it: primary human HUVEC with PBMC; actives raise or lower the signal. Put shortly: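 In this co-culture of human umbilical vein endothelium with peripheral blood mononuclear cells, IL-8 is assayed by ELISA at 24 h. DMSO serves as baseline for bidirectional curve fitting.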

Assay [12] can be described thus: BSK_SAg_Proliferation: Cell Proliferation Assessment in the BioMAP Diversity Plus: SAg Assay (AID 2283095).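 Note: relative cell number as total protein by SRB absorbance in sub-confluent culture.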 The note with it: primary human HUVEC with PBMC. Put shortly: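 Readout is SRB-stained protein (560 nm) in a primary human HUVEC and PBMC co-culture; sub-confluent cultures are read at 96 h. Activity is fitted bidirectionally using DMSO as baseline.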
A short description of assay [13]: BSK_SAg_SRB: Viability Assessment in the BioMAP Diversity Plus: SAg Assay (AID 2283096).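 Note: cells read one day after compound addition; hits may be either gain or loss of signal compared with DMSO.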 Particulars: primary human HUVEC with PBMC. Put shortly:
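Endothelial/PBMC primary human co-culture; compound 24 h; fix 10% TCA, stain 0.1% SRB, A560; protein content as cytotoxicity proxy; bidirectional curve fit, DMSO = baseline.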

“And” between values parts separate entries of the source, which are not always exact repeats. Equal entries are not always repeated. The source holds several records for some structures; these can differ, active in one and inactive in another. The source made the active and inactive calls. Rule for the calls: active = hit-call score of the fitted dose curve at least 0.9, where 1 is the maximum; inactive = score below 0.9.

Sequence of E-selectin (Homo sapiens) (P16581 whole entry, looked up): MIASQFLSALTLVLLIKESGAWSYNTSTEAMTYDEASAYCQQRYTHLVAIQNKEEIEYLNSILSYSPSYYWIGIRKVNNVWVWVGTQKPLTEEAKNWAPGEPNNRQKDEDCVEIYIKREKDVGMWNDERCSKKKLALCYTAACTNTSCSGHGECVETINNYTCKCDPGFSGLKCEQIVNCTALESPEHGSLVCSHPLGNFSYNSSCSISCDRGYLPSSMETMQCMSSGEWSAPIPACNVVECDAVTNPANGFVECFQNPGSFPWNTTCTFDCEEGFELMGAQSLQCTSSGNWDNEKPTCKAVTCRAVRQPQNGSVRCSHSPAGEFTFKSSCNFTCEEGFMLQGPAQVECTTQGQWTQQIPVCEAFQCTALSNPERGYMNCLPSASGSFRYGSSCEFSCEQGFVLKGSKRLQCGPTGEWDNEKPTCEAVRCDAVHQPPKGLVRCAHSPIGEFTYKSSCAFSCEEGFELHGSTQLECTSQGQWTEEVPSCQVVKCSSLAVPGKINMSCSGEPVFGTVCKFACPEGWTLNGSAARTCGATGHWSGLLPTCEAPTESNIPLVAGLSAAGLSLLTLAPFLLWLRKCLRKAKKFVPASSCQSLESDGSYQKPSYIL
Sequence of Tumor necrosis factor (Homo sapiens) (P01375 whole entry, looked up): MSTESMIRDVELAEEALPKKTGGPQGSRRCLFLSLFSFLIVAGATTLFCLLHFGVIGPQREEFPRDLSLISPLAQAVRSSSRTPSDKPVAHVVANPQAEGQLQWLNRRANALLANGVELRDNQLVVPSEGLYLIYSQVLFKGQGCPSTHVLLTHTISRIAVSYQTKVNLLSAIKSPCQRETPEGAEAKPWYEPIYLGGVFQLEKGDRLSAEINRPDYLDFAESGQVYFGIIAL

On to `CCCCCCCCC(F)(F)C(F)(F)C(F)(F)C(F)(F)C(F)(F)C(F)(F)F`, for which the outcome in assay [1], in assay [2], in assay [3], in assay [4], in assay [5] and in assay [6] was inactive. Also, the outcome with CD38, CD38 (gene 952) is “inactive”; with CD40, CD40 (gene 958), “inactive”; with CD69, CD69 (gene 969), “inactive”; in [7] it was “inactive”; in assay [8], “inactive”; in assay [9], “inactive”. In addition, the result in assay [10], in assay [11], in [12] and in assay [13] was inactive.
Turning to `O=C(CC(=O)C(F)(F)C(F)(F)F)C(F)(F)F`, the outcome in [1], in [2], in assay [3], in assay [4], in assay [5] and in assay [6] was inactive. Moreover, the outcome with CD38, CD38 (gene 952) is “inactive”; with CD40, CD40 (gene 958), “inactive”; in the assay with CD69, CD69 (gene 969) it was “inactive”; in [7], “inactive”; in assay [8], “inactive”; in assay [9] it was “inactive”. For the same molecule, the result in [10], in assay [11], in assay [12] and in [13] was inactive.
As to `FC(F)(F)C(F)(F)C(F)(F)C(F)(F)C(F)(F)C(F)(F)C(F)(F)Br`, the outcome in assay [1], in [2], in assay [3], in assay [4], in assay [5] and in assay [6] was inactive. Moreover, the outcome with CD38, CD38 (gene 952) is “inactive”; with CD40, CD40 (gene 958) it was “inactive”; with CD69, CD69 (gene 969), “inactive”; in assay [7], “inactive”; in assay [8], “inactive”; in [9], “inactive”. Moreover, the outcome in assay [10], in assay [11], in [12] and in assay [13] was inactive.
On to `O=C(O)C(F)(F)C(F)(F)C(F)(F)C(F)(F)F`, for which the outcome in [1], in [2], in [3], in assay [4], in assay [5] and in assay [6] was inactive. The outcome in the assay with CD38, CD38 (gene 952) is “inactive”; with CD40, CD40 (gene 958), “inactive”; with CD69, CD69 (gene 969), “inactive”; in assay [7] it was “inactive”; in [8], “inactive”; in assay [9], “inactive”. Further, the outcome in assay [10], in assay [11], in assay [12] and in assay [13] was inactive. Besides, in assay [3], the AC50 is 8.3 µM (active).
As for `CCCCCCOC(=O)c1ccccc1O`, the AC50 is 40.6 µM (active) in assay [1]; 39.8 µM (active) in [2]; 40.6 µM (active) in assay [4]; 37.3 µM (active) and 39.6 µM (active) in assay [5]; 40.2 µM (active) and 38.2 µM (active) in [6]; 45.2 µM (active) and 29.1 µM (active) in the assay with CD40, CD40 (gene 958). Further, the AC50 with CD69, CD69 (gene 969) is 39.3 µM (active) and 45.2 µM (active); in [7], 27.6 µM (active) and 45.1 µM (active); in assay [8], 38.3 µM (active) and 39.5 µM (active); in [10] it was 36.9 µM (active) and 44.8 µM (active); in assay [11], 38.2 µM (active); in [12], 38.7 µM (active) and 45.4 µM (active). In addition, the AC50 in assay [13] is 42.4 µM (active). The outcome in assay [1], in [2], in assay [3], in assay [4], in assay [9] and in [11] was inactive. Also, the result in assay [13] was inactive.
Regarding `FC(F)(F)C(F)(F)C(F)(F)N(C(F)(F)C(F)(F)C(F)(F)F)C(F)(F)C(F)(F)C(F)(F)F`, the result in [1], in [2], in assay [3], in [4], in [5] and in assay [6] was inactive. Moreover, the outcome with CD38, CD38 (gene 952) was “inactive”; in the assay with CD40, CD40 (gene 958) it was “inactive”; with CD69, CD69 (gene 969), “inactive”; in [7], “inactive”; in [8] it was “inactive”; in assay [9], “inactive”. Also, the outcome in assay [10], in assay [11], in [12] and in assay [13] was inactive.
